{"source": "PubChem BioAssay (NCATS)", "key": {"[1]": {"assay": "qHTS of pediatric cancer cell lines to identify multiple opportunities for drug repurposing: Primary screen for BT-12 cells (AID 1347101); note: nearly all actives have a fitted effect of over 25% in size", "procedure,_shortened": "(§1)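 Cells (500-1,000/well) rested 5 h, then received compounds for 48 h; metabolically active cells were measured by CellTiter-Glo luminescence. Final concentrations spanned up to 46 µM (MIPE, 11-point) or 0.59 nM-46 µM (NPC, 8-point) in primary screens, 11-point in follow-ups.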"}, "[2]": {"assay": "qHTS of pediatric cancer cell lines to identify multiple opportunities for drug repurposing: Primary screen for Rh18 cells (AID 1347102)", "procedure,_shortened": "as §1"}, "[3]": {"assay": "qHTS of pediatric cancer cell lines to identify multiple opportunities for drug repurposing: Primary screen for OHS-50 cells (AID 1347103)", "procedure,_shortened": "as §1"}, "[4]": {"assay": "qHTS of pediatric cancer cell lines to identify multiple opportunities for drug repurposing: Primary screen for RD cells (AID 1347104)", "procedure,_shortened": "(§2)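 Plated cells (500-1,000 per well, growth media) were allowed to settle for 5 hours, treated with compound dilutions for 48 hours, then lysed with CellTiter-Glo for 15 min at room temperature before luminescence reading.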"}, "[5]": {"assay": "qHTS of pediatric cancer cell lines to identify multiple opportunities for drug repurposing: Primary screen for MG 63 (6-TG R) cells (AID 1347105)", "procedure,_shortened": "as §2"}, "[6]": {"assay": "qHTS of pediatric cancer cell lines to identify multiple opportunities for drug repurposing: Primary screen for control Hh wild type fibroblast cells (AID 1347106)", "procedure,_shortened": "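Cells (500-1,000/well) in growth media were settled 5 h at 37 degrees C, then given compounds for 48 h. Viability was read as CellTiter-Glo luminescence. Primary runs used MIPE at 11 points (0.78 nM-46 µM) and NPC at 8 points (0.59 nM-46 µM); follow-ups used 11 points.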"}, "[7]": {"assay": "qHTS of pediatric cancer cell lines to identify multiple opportunities for drug repurposing: Primary screen for Rh30 cells (AID 1347107)", "procedure,_shortened": "as §1"}, "[8]": {"assay": "qHTS of pediatric cancer cell lines to identify multiple opportunities for drug repurposing: Primary screen for Rh41 cells (AID 1347108)", "procedure,_shortened": "as §2"}, "[9]": {"molecular_target": "N-terminal Xaa-Pro-Lys N-methyltransferase 1 (Homo sapiens) (UniProt Q9BV86)", "sequence (Q9BV86 whole entry, looked up)": "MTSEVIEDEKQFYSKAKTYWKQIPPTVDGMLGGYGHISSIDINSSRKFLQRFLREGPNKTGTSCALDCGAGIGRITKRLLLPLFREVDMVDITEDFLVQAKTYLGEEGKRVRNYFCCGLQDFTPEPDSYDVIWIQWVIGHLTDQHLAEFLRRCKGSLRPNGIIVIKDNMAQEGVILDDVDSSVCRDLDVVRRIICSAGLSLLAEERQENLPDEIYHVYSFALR", "assay": "qHTS Assay for Inhibitors of N-terminal methyltransferase 1 (NTMT1): LOPAC validation of the NTMT1 SAHH-coupled ThioGlo3 Assay (AID 1347143)", "settings": "recombinant NTMT1, SAHH-coupled ThioGlo3 fluorescence", "procedure,_shortened": "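NTMT1 125nM + cpds (various conc.), 1 min RT; add SAM 100uM/SAHH 10uM/ThioGlo3 15uM (addition mix). SAHH-coupled thiol detection, Ex340/Em450, t0 and 30 min RT; signal normalized to background. LOPAC 1280-cpd pilot.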"}, "Furin (Homo sapiens)": {"molecular_target": "Furin (Homo sapiens) (UniProt P09958)", "sequence (P09958 whole entry, looked up)": "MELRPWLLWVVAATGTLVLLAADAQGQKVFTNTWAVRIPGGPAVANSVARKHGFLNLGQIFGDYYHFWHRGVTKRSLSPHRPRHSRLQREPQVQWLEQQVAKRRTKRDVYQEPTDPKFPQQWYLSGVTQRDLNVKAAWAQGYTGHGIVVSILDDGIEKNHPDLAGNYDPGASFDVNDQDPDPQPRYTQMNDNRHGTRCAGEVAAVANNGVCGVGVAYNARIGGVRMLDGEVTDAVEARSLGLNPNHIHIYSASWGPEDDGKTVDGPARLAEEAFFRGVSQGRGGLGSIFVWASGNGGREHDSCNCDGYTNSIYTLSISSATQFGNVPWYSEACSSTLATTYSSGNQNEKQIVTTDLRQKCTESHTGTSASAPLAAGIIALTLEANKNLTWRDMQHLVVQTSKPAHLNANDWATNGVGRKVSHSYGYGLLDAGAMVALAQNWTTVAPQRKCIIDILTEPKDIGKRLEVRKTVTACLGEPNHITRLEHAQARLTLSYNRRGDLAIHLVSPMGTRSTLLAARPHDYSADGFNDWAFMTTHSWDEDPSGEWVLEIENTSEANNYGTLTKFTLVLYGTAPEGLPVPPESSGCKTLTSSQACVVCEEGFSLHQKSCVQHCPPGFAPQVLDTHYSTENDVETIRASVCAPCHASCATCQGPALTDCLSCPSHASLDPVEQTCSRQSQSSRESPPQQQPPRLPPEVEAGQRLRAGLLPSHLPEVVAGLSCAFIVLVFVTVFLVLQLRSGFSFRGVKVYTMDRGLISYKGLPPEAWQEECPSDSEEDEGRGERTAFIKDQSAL", "assay": "Furin counterscreen qHTS for Zika virus inhibitors (AID 1347149)", "procedure,_shortened": "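Counterscreen measures cleavage of 2 microM BOC-RVRR-AMC, below its ~15 microM Km, by 5 nM full-length human furin at pH 7.0 after a 15-min compound preincubation. Inhibition derives from the 15-min fluorescence increase at 37C.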"}}, "note": "Results filed as inconclusive are left out. Where a call stands in place of a potency, no number is given. Activity calls are given as the source filed them. Calls come from the whole dose curve; as a rule, active = well fitted curve in the direction sought with a large enough effect; inconclusive = small, poorly fitted or top-dose-only effect, or another doubt; inactive = no such curve, though single readings can be large; an effect the other way counts as inactive or inconclusive.", "data": [{"smiles": "CN1Cc2c(N)cccc2C(c2ccccc2)C1", "note": "(stereo not drawn)", "values": [{"measurement": "outcome", "setting": "[1]", "result": "inactive"}, {"measurement": "outcome", "setting": "[2]", "result": "inactive"}, {"measurement": "outcome", "setting": "[3]", "result": "inactive"}, {"measurement": "outcome", "setting": "[4]", "result": "inactive"}, {"measurement": "outcome", "setting": "[5]", "result": "inactive"}, {"measurement": "outcome", "setting": "[6]", "result": "inactive"}, {"measurement": "outcome", "setting": "[7]", "result": "inactive"}, {"measurement": "outcome", "setting": "[8]", "result": "inactive"}, {"measurement": "Potency", "setting": "[9]", "result": "35.5 µM (active)"}]}, {"smiles": "O=S(=O)(O)c1ccc2c(N=Nc3ccc(S(=O)(=O)O)c4ccccc34)c(O)c(S(=O)(=O)O)cc2c1", "values": [{"measurement": "Potency", "setting": "Furin (Homo sapiens)", "result": "inactive"}]}, {"smiles": "CC(=O)OC(C)OC(=O)C(C)c1ccc(-c2ccccc2)c(F)c1", "note": "(stereo not drawn)", "values": [{"measurement": "outcome", "setting": "[1]", "result": "inactive"}, {"measurement": "outcome", "setting": "[2]", "result": "inactive"}, {"measurement": "outcome", "setting": "[3]", "result": "inactive"}, {"measurement": "outcome", "setting": "[4]", "result": "inactive"}, {"measurement": "outcome", "setting": "[5]", "result": "inactive"}, {"measurement": "outcome", "setting": "[6]", "result": "inactive"}, {"measurement": "outcome", "setting": "[7]", "result": "inactive"}, {"measurement": "outcome", "setting": "[8]", "result": "inactive"}]}, {"smiles": "C=C1CC[C@@H]2[C@](C)(CO[C@@H]3O[C@H](CO)[C@@H](O)[C@H](O)[C@H]3O)CCC[C@@]2(C)[C@@H]1CCC1=CCOC1=O", "values": [{"measurement": "Potency", "setting": "Furin (Homo sapiens)", "result": "inactive"}]}, {"smiles": "O=C(O)c1cnn(-c2nc3cc(OC(F)(F)F)c(Cl)cc3[nH]2)c1", "values": [{"measurement": "Potency", "setting": "Furin (Homo sapiens)", "result": "90.2 µM (active)"}]}, {"smiles": "CC(C)N=c1cc2n(-c3ccc(Cl)cc3)c3ccccc3nc-2cc1Nc1ccc(Cl)cc1", "values": [{"measurement": "Potency", "setting": "Furin (Homo sapiens)", "result": "inactive"}]}, {"smiles": "N#CC1C(=O)Nc2scc(-c3ccc(-c4ccccc4O)cc3)c2C1=O", "note": "(stereo not drawn)", "values": [{"measurement": "Potency", "setting": "Furin (Homo sapiens)", "result": "inactive"}]}, {"smiles": "Nc1c(N=Nc2ccc(-c3ccc(N=Nc4cc(S(=O)(=O)O)c5ccccc5c4N)cc3)cc2)cc(S(=O)(=O)O)c2ccccc12", "values": [{"measurement": "Potency", "setting": "Furin (Homo sapiens)", "result": "37.3 µM (active)"}]}, {"smiles": "O=C(/C=C/c1c(C(=O)O)[nH]c2cc(Cl)cc(Cl)c12)Nc1ccccc1", "values": [{"measurement": "Potency", "setting": "Furin (Homo sapiens)", "result": "inactive"}]}, {"smiles": "O=C(O)c1cc(O)c2cccc(O)c2c1O[C@@H]1O[C@H](CO)[C@@H](O)[C@H](O)[C@H]1O", "values": [{"measurement": "Potency", "setting": "Furin (Homo sapiens)", "result": "34.3 µM (active)"}]}, {"smiles": "CCOc1c2c(c(OCC)c3ccccc13)C(=O)N(c1ccc(CC(=O)NS(=O)(=O)c3ccccc3)cc1)C2", "values": [{"measurement": "Potency", "setting": "Furin (Homo sapiens)", "result": "inactive"}]}, {"smiles": "CC(C)C(=O)c1cn(CC(=O)COc2ccc(Oc3ccccc3)cc2)c2ccc(C(=O)O)cc12", "values": [{"measurement": "Potency", "setting": "Furin (Homo sapiens)", "result": "inactive"}]}, {"smiles": "CC(C)C1=CCC(C)(O)C(OC2OC(CO)C(O)C(O)C2O)C1", "note": "(stereo not drawn)", "values": [{"measurement": "Potency", "setting": "Furin (Homo sapiens)", "result": "inactive"}]}]}
